The record followed here is PubChem BioAssay AID1745847 (National Center for Advancing Translational Sciences (NCATS), 2022).

In all, about 2,100 compounds went through this assay and about 670 (32%) were called active. Inconclusive results (about 50%) are left out. The list shows a part of the results. Values without a mark were called inactive. Calls follow the shape of the dose curve; as a rule, active = well fitted inhibition curve with a large enough effect; inconclusive = small, poorly fitted or top-dose-only effect; inactive = no such curve, though single readings can be large or run the other way.
% is scaled to controls: 0 for no effect and ±100 for the full control effect; potency is read from the fitted curve at half-maximal effect.

This assay can be described thus: CMV-Luciferase Counterscreen for Inhibitors of ATXN expression. Also: nearly all actives have a fitted effect of over 55% in size. As to conditions: HEK-293 CMV-luciferase reporter, luminescence, 24 h; series mostly up to 57.5 µM. On the technique in general: The purpose of a counterscreen is to sort out artefacts and off-target activity.
With `CC1(C)c2[nH]c3ccccc3c2C[C@H]2C(=O)N(Cc3ccccc3F)C(=O)N21`, the Potency is 17.8 µM (active).
As to `CCn1c2ccccc2c2cc(C3C(C#N)=C(N)Oc4n[nH]c(COC)c43)ccc21` (centres undefined), the Potency was 2.82 µM (active).
Still for that read-out and setting: as for `COc1ccc(-c2noc(CCCC(=O)NC3CCCC3)n2)cc1`, the figure is 7.94 µM (active); as for `COc1cc(C=CC(=O)c2ccccc2)cc(OC)c1OC`, “inactive”; as for `CCCOCc1ccc(O)c2ncccc12`, 20 µM (active).
The same measure, in the same setting: as for `CCC(=O)NC(c1ccco1)c1cc(Br)c2cccnc2c1O` (centres undefined), the figure is 8.91 µM (active).
As for `COc1ccc(NS(=O)(=O)c2ccc(C(=O)Nc3c(C)n(C)n(-c4ccccc4)c3=O)cc2)cc1`, the activity change, negative = inhibition was 0.165% [at 11.4 µM].
Regarding `C=C(C)Cn1c(SCC(=O)N/N=C/c2c(O)ccc3ccccc23)nc2ccccc2c1=O`, the Potency was 22.4 µM (active).
Same read-out and setting: as for `O=C(N/N=C/c1cc([N+](=O)[O-])ccc1O)c1cc(-c2ccccc2)nc2ccccc12`, the figure is 1.78 µM (active).
As to `CN(C)CCNc1ccc(CO)c2sc3ccc(O)cc3c(=O)c12`, the Potency was 0.631 µM (active).
Still for that read-out and setting: as for `CCc1nc2ccc(C(=O)Nc3cc(-c4ccccc4)ccc3OC)cn2c1N(CC)CC(=O)N(C)C`, the figure is 31.6 µM (active).
For the compound `Oc1[nH]c2ccc(Br)cc2c1N=NC(=S)N1CCOCC1`, the activity change, negative = inhibition is 43.7% [at 11.4 µM].
On to `COc1ccccc1NCC(=O)N/N=C/c1c(O)ccc2ccccc12`, for which the Potency is 3.16 µM (active).
In the case of `NNC(=O)/C(=N/Nc1ccccc1)S(=O)(=O)c1ccc(Cl)cc1`, the Potency is 3.55 µM (active).
On the same count and under the same terms, as for `O=C(Nc1nnc(-c2ccc(F)cc2)o1)c1cc(Cl)sc1Cl`, the figure is 10 µM (active).
Take `COC(=O)c1ccc(N2CCOCC2)c(NC(=O)Nc2cccc(OC)c2)c1`: the activity change, negative = inhibition was 2.86% [at 11.4 µM].
With `O=C(CCCN1C(=O)/C(=C/c2ccccc2Cl)SC1=S)NNC(=O)c1ccc(Cl)cc1Cl`, the Potency was 2.82 µM (active).
On the same count and under the same terms, as for `O=C(Nc1ccccc1N1CCN(C(=O)c2ccccc2)CC1)c1ccc(Br)o1`, the figure is 28.2 µM (active).
`NS(=O)(=O)c1ccc(CCNC(=O)COC(=O)/C=C/c2cc(Br)ccc2F)cc1`: the activity change, negative = inhibition is -4.52% [at 11.4 µM].
In the case of `CC(C)Nc1nc(-c2ccccn2)nc(-c2ccccc2)c1C#N`, the Potency result was “inactive”.
With `CC(=O)c1cccc(-c2cnc3c(NC=O)cc(-c4ccccc4F)cn23)c1`, the activity change, negative = inhibition is -18.2% [at 11.4 µM].
As for `Cc1ccc(/C=C2\SC(=S)N(CCCC(=O)Nc3ccc(O)cc3)C2=O)cc1`, the Potency was 3.16 µM (active).
For `C/C(=N\NC(=O)Cc1ccc(Cl)cc1)c1ccccc1O`, the Potency was 11.2 µM (active).
Turning to `CC(C)[C@@H]1CC[C@@H](C)C[C@H]1OC(=O)C[n+]1cc(-c2ccc(Cl)cc2)n2c1CCCCC2`, the Potency is 14.1 µM (active).
In the case of `Cc1cc(C)c2c(CC(=O)Nc3ccc(Cl)cn3)coc2c1`, the activity change, negative = inhibition was 21.1% [at 11.4 µM].
Turning to `C[C@H]1O[C@@H](O[C@H]2[C@@H](O)C[C@H](O[C@H]3[C@@H](O)C[C@H](O[C@H]4CC[C@@]5(C)[C@H](CC[C@@H]6[C@@H]5C[C@@H](O)[C@]5(C)[C@@H](C7=CC(=O)OC7)CC[C@]65O)C4)O[C@@H]3C)O[C@@H]2C)C[C@H](O)[C@@H]1O`, the Potency entry is “inactive”.
With `Cc1ccc2nc(NC(=O)/C=C/c3ccc4c(c3)OCO4)sc2c1`, the Potency result was “inactive”.
On the same count and under the same terms, as for `Nc1nc(NCCc2ccccc2)nc(NCc2ccccc2)c1[N+](=O)[O-]`, the entry is “inactive”; as for `O=[N+]([O-])c1ccc(C[n+]2cccc3ccc4cccnc4c32)cc1`, 3.16 µM (active).
For the compound `Cc1cc(C)cc(NC(=O)CCC(=O)Nc2cc(C)on2)c1`, the activity change, negative = inhibition was 165% [at 11.4 µM].
Take `O=C1N/C(=N/N=C/c2ccccc2O)SC1Cc1ccc(F)cc1` (centres undefined): the Potency is 12.6 µM (active).
The same measure, in the same setting: as for `COc1cccc(/C=N/NC(=O)c2c(C)nc3ccc(Cl)cn23)c1O`, the figure is 1.41 µM (active); as for `COC(=O)c1c(NC(=O)c2ccc([N+](=O)[O-])o2)sc2c1CCN(C(C)C)C2`, 15.8 µM (active).
Still for that read-out and setting: as for `CN(C)CCCN(C(=O)c1ccco1)c1nc2cc3c(cc2s1)OCO3`, the entry is “inactive”; as for `COc1cc2nc(CN(C)Cc3ccc(SC)cc3)[nH]c(=O)c2cc1OC`, “inactive”; as for `Cn1nnnc1Sc1ncnc2scc(-c3cccc(S(C)(=O)=O)c3)c12`, 14.1 µM (active).
Consider `OC[C@@H]1CN(Cc2ccc(-c3ccccc3)cc2)C[C@H](n2cnc3c(NC4CCC4)ncnc32)O1`, for which the Potency is 10 µM (active).
On to `OC1(c2ccc(Br)cc2)CCNCC1`, for which the activity change, negative = inhibition was 0.489% [at 11.4 µM].
`c1ccc2c(c1)c1c(c3ccccc32)CN2CCCC2C1` (centres undefined): the Potency result was “inactive”.
For the compound `COc1ccc(O)c(/C=N/NC(=O)c2ccc(CSc3nc(C)cc(C)n3)cc2)c1`, the Potency is 2.82 µM (active).
With `Cc1ccc(OCC(=O)N/N=C/c2cccc3cccnc23)cc1`, the Potency is 20 µM (active).
Same read-out and setting: as for `Cc1c(Cl)cccc1NC(=O)N1CCCN(c2nc(-c3ccccc3)ns2)CC1`, the figure is 10 µM (active).
The same measure, in the same setting: as for `COc1cc(/C=C/C(=O)c2ccc(C)c([N+](=O)[O-])c2)cc(OC)c1O`, the entry is “inactive”; as for `CCN(CC)S(=O)(=O)c1cccc(C(=O)N/N=C(\C)c2ccc(O)cc2O)c1`, 4.47 µM (active).
Same read-out and setting: as for `O=C(Nc1nnc(C2CC2)o1)c1ccc(S(=O)(=O)N2CCCc3ccccc32)cc1`, the figure is 7.08 µM (active).
Take `CC(C)N(C(=O)N1CCN(c2ccnc3cc(Cl)ccc23)CC1)C(C)C`: the Potency was 12.6 µM (active).
Take `Cc1cccc(/C=C/C(=O)c2ccc([N+](=O)[O-])o2)c1`: the Potency was 3.55 µM (active).
In the case of `Oc1ccc(Cc2ccccc2)c2cccnc12`, the Potency is 11.2 µM (active).
As for `C=CCn1cnc2c(c1=O)c1nc3ccccc3nc1n2/N=C/c1cc(OC)c(OC)c(OC)c1`, the Potency entry was “inactive”.
